Source: PubChem BioAssay
A selection: hits, their analogues and other compounds. The true share with any hit is near 9.5%.
SARS PLP yeast – SARS-CoV PLP inhibition in yeast. S. cerevisiae expressing SARS-CoV PLpro, growth rescue. Potency, µM (titrated, usually from 32.9 µM), inactives show top-dose activity, positive = growth rescue, usual class: activators. 330,000 compounds, 0.19% hits. AID 485353; calls by dose curve; note: 0% is about no effect; nearly all actives have a fitted effect of over 55% in size
Pf growth 48h – inhibits P. falciparum growth in the first generation, 48 h | P. falciparum luciferase growth in erythrocytes, 48 h | Potency, µM (top dose mostly 28.7 µM), for the others: top-dose activity change, negative = inhibition, actives largely listed as inhibitors | 310,000 compounds, 5.9% hits; note: % is set by controls: 0 for no effect and ±100 for the full control effect
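Cell-based growth assay: transgenic P. falciparum expressing firefly luciferase, cultured in red cells within RPMI 1640 containing 0.5% w/v Albumax, 24 mM bicarbonate and gentamycin. A drop in luciferase activity indicates inhibition.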
RE007 growth inh – less growth of the S. pombe RE007 Vpr strain. S. pombe RE007 Vpr strain, BacTiter-Glo ATP luminescence, 24 h. Potency, µM (doses to about 92.2 µM), for the others: at the highest dose activity change, negative = less growth, actives largely listed as inhibitors. 360,000 compounds, 0.21% hits; active = well fitted falling curve with a large enough effect; inconclusive = small, poorly fitted or top-dose-only effect; inactive = no such curve, though single readings can be large or run the other way; note: % is set by controls: 0 for no effect and ±100 for the full control effect; nearly all actives have a fitted effect of over 50% in size
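Fission yeast RE007 carrying one integrated HIV-1 vpr copy, seeded at OD 0.01 in PMG+AL medium with 23 nL pinned compound. Grown 24 h at 30 degrees; viability read by BacTiter-Glo luminescence after 5 min.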
Pf growth 96h – P. falciparum growth inhibition at 96 hours. Potency, µM (highest dose often 28.7 µM), for the others: top-dose activity change, negative = inhibition, hits mostly inhibitors. 320,000 compounds, 6.9% hits. AID 504834. P. falciparum luciferase reporter growth, 96 h; note: % is set by controls: 0 for no effect and ±100 for the full control effect
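P. falciparum expressing integrated firefly luciferase grown in erythrocytes (2% hematocrit, 0.05% parasitemia final) with compounds for 96 hours at 37 C, 5% CO2. Growth inhibition read as loss of luminescence after adding luciferase detection reagent.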
NS1 function inh – influenza NS1 inhibition; Potency, µM (titrated, usually from 46.1 µM), for inactives: top-dose activity, positive = more growth; 270,000 compounds, 0.4% hits; AID 2326; calls by dose curve; note: actives are rising curves; nearly all actives have a fitted effect of over 50% in size
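Compounds were scored for reversing the slow growth caused by influenza A NS1 in S. cerevisiae, measured by optical density at 600 nm. Assay medium contained 2% galactose at pH 6.0; NS1-free yeast of the same strain were the positive control.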
Numbers without * were called inactive; ? = inconclusive; . = no result shown; [ ] = remark or other dose. Unless noted, calls come from the whole dose curve; as a rule, active = well fitted inhibition curve with a large enough effect; inconclusive = small, poorly fitted or top-dose-only effect, or another doubt; inactive = no such curve, though single readings can be large or run the other way. Potency is the fitted concentration of half-maximal effect.

SMILES	SARS PLP yeast	Pf growth 48h	RE007 growth inh	Pf growth 96h	NS1 function inh
C#CCn1c(O)c(N=NC(=O)CNC(=O)c2cccnc2)c2ccccc21	-3.7%	19.0%	-3.2%	18.5%	2.8%
CCn1c(SCC(=O)N2c3ccccc3CCc3ccccc32)nnc1-c1ccc(OC)cc1	-0.4%	4.15µM*	-6.9%	9.28µM*	4.9%
O=C1C=C(c2ccccc2)C[C@@H](c2ccc3c(c2)OCO3)C1	-2.5%	-23.1%	0.7%	16.3%	.
CSc1ncnc2nc[nH]c12	.	.	.	.	-23.6%
O=C(CSc1ccc(-c2cccnc2)nn1)Nc1ccccc1C(F)(F)F	-3.3%	-14.5%	5.0%	10.4µM*	-5.8%
Nc1c(C(=O)NCCN2CCOCC2)c2nc3ccccc3nc2n1-c1ccc2c(c1)OCO2	6.2%	?	8.4%	2.94µM*	-23.1%
Cn1c(CCNC(=O)c2ccco2)nc2cc([N+](=O)[O-])ccc21	-0.4%	7.6%	11.3%	2.62µM*	-3.9%
Cc1cccc[n+]1CC(=O)N1c2ccccc2Sc2ccccc21	?	3.7µM*	-26.1%	-0.5%	-4.0%
Cc1cc(-c2csc(NC(=O)c3cccc(S(=O)(=O)N(C)C)c3)n2)c(C)n1-c1ccccc1	0.6%	8.28µM*	7.2%	11.7µM*	18.0%
COC(=O)c1cc(C(=O)OCC(=O)Nc2ccc(N3CCOCC3)cc2)cc([N+](=O)[O-])c1	-7.9%	.	9.9%	.	.
CCOC(=O)C1=C(C)NC(=O)CC1c1cc(OC)c(OC)cc1Br (configuration not stated)	4.5%	0.465µM*	5.1%	?	.
COc1ccc(C2CC(c3c(-c4ccccc4)c4cc(Cl)ccc4[nH]c3=O)=NN2S(C)(=O)=O)cc1 (configuration not stated)	-0.6%	?	-9.6%	.	?
O=C(NC1CCCCC1)N1CCCC(c2nc3ccccc3[nH]2)C1 (configuration not stated)	2.3%	-14.9%	13.0%	1.47µM*	-11.6%
CS(=O)(=O)Nc1ccc(C2=NN(S(=O)(=O)c3ccc(F)cc3)C(c3ccco3)C2)cc1 (configuration not stated)	4.5%	1.0%	-0.6%	14.0%	.
CCOC(=O)/C(=N/Nc1ccc(C)cc1)S(=O)(=O)c1ccc(Cl)cc1	-30.1%	6.7%	-5.4%	.	-5.8%
CC1=CC2=NC(=O)/C(=C\c3cc(C)n(-c4ccc(F)cc4)c3C)C(=N)N2O1	-11.5%	4.65µM*	6.6%	?	2.7%
Cc1nc2cccc([N+](=O)[O-])c2n1CCCN(C)C	.	.	.	.	-8.7%
COc1ccc(Cl)cc1S(=O)(=O)NCc1ccncc1	-1.0%	-4.3%	4.4%	4.7%	-2.3%
COc1ccc([C@H]2[C@H](C(=O)C(C)(C)C)N3N=Cc4ccccc4C3C23C(=O)OC(C)(C)OC3=O)cc1 (some centres not stated)	-7.2%	-21.7%	-10.1%	6.9%	7.2%
Cc1cc(/C=N/N2CCN(C)CC2)c(C)n1-c1ccc(Cl)cc1	-1.6%	11.7µM*	9.8%	?	4.9%
C#CCOCCOCCOCCNc1nc(N2CCN(C(=O)CCCCCCCCCCNC(=O)[C@@H]([C@H](C)O)n3cc(C)nn3)CC2)nc(N2CCN(C(=O)CCCCCCCCCCNC(=O)[C@@H]([C@H](C)O)n3cc(C)nn3)CC2)n1	-0.4%	0.104µM*	3.3%	0.0738µM*	.
CC(C)(C)OC(=O)N1CCC[C@H]1C(=O)N/N=C/c1cccc2nccnc12	-2.3%	14.7µM*	-12.3%	?	2.9%
CCC(C)(C)NC(=O)C(c1cccn1C)N(C(=O)Cn1nnc2ccccc21)c1ccc(OC)cc1 (configuration not stated)	-3.0%	11.7µM*	-2.3%	-4.3%	-9.6%
Cc1ncc(CN2CCCC(C(=O)Nc3ccc(-c4cccc(F)c4)cc3)C2)n1C (configuration not stated)	-8.5%	14.7µM*	-18.5%	2.6%	-13.2%
CCC(C)(C)NC(=O)C(c1cccn1C)N(C(=O)Cn1nnc2ccccc21)c1ccc(F)cc1 (configuration not stated)	-3.5%	?	19.2%	?	-6.4%
SMILES	SARS PLP yeast	Pf growth 48h	RE007 growth inh	Pf growth 96h	NS1 function inh
O=C(COC(=O)c1ccc(=O)[nH]c1)Nc1cccc(S(=O)(=O)N2CCOCC2)c1	0.3%	?	6.9%	7.0%	11.2%
CC12C(=O)N(c3cccc4cccnc34)C(=O)C1C1C=CC2C1 (configuration not stated)	-5.9%	.	-6.7%	6.57µM*	7.7%
CCCCCc1c(C)nc(N2CCc3ccccc3C2)[nH]c1=O	0.0%	-12.4%	9.3%	133.8%	0.9%
COc1ccc(S(=O)(=O)NC(C)c2ccc3c(c2)OCCO3)cc1 (configuration not stated)	.	.	4.4%	.	.
COc1ccc(N2C(=O)/C(=C\c3ccco3)N=C2SCC(=O)N(C(C)C)C(C)C)cc1Cl	-6.9%	10.4µM*	-5.4%	?	?
CCOC(=O)c1sc(NC(=O)CN2C(=O)NC3(CCC(C)CC3)C2=O)c(C(=O)OCC)c1C (configuration not stated)	14.6%	?	0.0%	-6.6%	.
Cc1ccc(S(=O)(=O)N2CCOCC2)cc1NC(=O)CNCC1CCCCC1	1.5%	6.5%	-12.0%	?	.
OC(CNCc1ccccc1)(c1ccc(F)cc1)c1ccc(F)cc1	0.6%	4.65µM*	-10.6%[3.69 µM]	2.08µM*	0.1%
O=S1(=O)N[C@@H](Cc2ccccc2)COc2cc(N3CC[C@H](O)C3)ccc21	.	.	7.4%	.	.
CCC(=O)N(CCC(Cc1ccccc1)c1ccco1)Cc1ccco1 (configuration not stated)	0.0%	?	3.4%	-15.6%	-4.9%
COc1cccc2sc(Nc3nnc(-c4ccccc4Cl)o3)nc12	-36.2%	9.28µM*	-16.7%	1.31µM*	-126.7%
CC(=O)Oc1ccc(C(=O)Nc2cc(NC(=O)c3ccc(OC(C)=O)cc3)cc(C(=O)NC(C)(C)C)c2)cc1	1.4%	?	1.3%	2.62µM*	8.0%
COc1ccc([C@H]2CC(=O)C=C(c3cccc(Br)c3)C2)cc1OC	-8.0%	.	-16.1%	.	.
Cc1cc(=O)[nH]c(-n2[nH]c3c(c2=O)CCCC3)n1	-6.8%	4.15µM*	-2.0%	?	-4.8%
COCCOc1ccc(C(F)(F)F)cc1NC(=O)COC(=O)c1c(C)noc1C	-2.5%	9.28µM*	-7.1%	4.65µM*	-6.0%
CCCCCc1c(C)nc(N2CCOCC2)[nH]c1=O	3.2%	-19.9%	1.9%	8.28µM*	-10.0%
